According to PubChem BioAssay AID493052 (Broad Institute, 2011):
Measured potencies and affinities stand elsewhere. Unmarked numbers belong to inactive results.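 How the source made its calls: active means viability falls with dose and fitted half-maximal concentration is at most ten times the top valid dose; inconclusive means flat partial loss of 30 to 70 percent, or poor fit; inactive means flat within 30 percent, too weak, or rising signal.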

Experiment: cytotoxicity in BJeHLT fibroblasts, dose response, counter-screen for Ras selective lethality project, BJeHLT cells, dry powder (AID 493052)
Conditions: BJeHLT fibroblasts viability, Alamar Blue fluorescence, 48 h; series mostly up to 45 µM; activity change, negative = less viable: at the top concentration

Structure (SMILES)	activity change, negative = less viable
COc1ccc(N(C(=O)CSc2ncccn2)C(C(=O)NCCc2ccccc2)c2cccs2)cc1Cl (stereo not given)	-15.2% [at 38 µM]
COCC(=O)N(c1ccc(OC)c(Cl)c1)C(C(=O)NCCc1ccccc1)c1cccs1 (stereo not given)	4.09%
O=C(c1[nH]ncc1[N+](=O)[O-])N1CCN(C(c2ccccc2)c2ccccc2)CC1	6.21%
CCC(=O)N(c1ccc(OC)c(Cl)c1)C(C(=O)NCCc1ccccc1)c1cccs1 (stereo not given)	2.96%
COc1ccc(N(C(=O)CO)C(C(=O)NCCc2ccccc2)c2cccs2)cc1Cl (stereo not given)	7.01%
